Source: PubChem (Sanford-Burnham Center for Chemical Genomics)
Most compounds without a hit are left out; they make up all but 6.3% or so of the library.
MPTP block: permeability transition pore inhibition; isolated mouse mitochondria, Ca2+ swelling absorbance, 30 min; inhibition, % at 10 µM; 1.4% of 360,000 active; AID 602449;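 active = inhibition of 50% or more, scaled per plate between neutral and stimulator controls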;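 also: 0% = DMSO wells given calcium and 100% = 1 mM EGTA wells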
tim23-1 inh: inhibits growth of tim23-1 mutant yeast | S. cerevisiae tim23-1 growth, BacTiter-Glo luminescence, 24 h | inhibition, % at 20 µM | 1.3% of 330,000 active | AID 463212;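 active = growth inhibition of the mutant yeast at or above 50%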;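 also: temperature-sensitive mutant grown at 25 °C; plate controls were DMSO-treated mutant yeast for no effect and medium wells lacking yeast for full effect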
Mdm2 MdmX PPI: human Mdm2/MdmX binding inhibition | SaOS-2 split-luciferase Mdm2/MdmX complementation, luminescence | AID 485346 | inhibition, % at 8 µM | 3% of 330,000 active | O15151+Q00987;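 active = inhibition of at least 50% at 8 µM in the primary screen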
Target sequence (O15151 whole entry, looked up): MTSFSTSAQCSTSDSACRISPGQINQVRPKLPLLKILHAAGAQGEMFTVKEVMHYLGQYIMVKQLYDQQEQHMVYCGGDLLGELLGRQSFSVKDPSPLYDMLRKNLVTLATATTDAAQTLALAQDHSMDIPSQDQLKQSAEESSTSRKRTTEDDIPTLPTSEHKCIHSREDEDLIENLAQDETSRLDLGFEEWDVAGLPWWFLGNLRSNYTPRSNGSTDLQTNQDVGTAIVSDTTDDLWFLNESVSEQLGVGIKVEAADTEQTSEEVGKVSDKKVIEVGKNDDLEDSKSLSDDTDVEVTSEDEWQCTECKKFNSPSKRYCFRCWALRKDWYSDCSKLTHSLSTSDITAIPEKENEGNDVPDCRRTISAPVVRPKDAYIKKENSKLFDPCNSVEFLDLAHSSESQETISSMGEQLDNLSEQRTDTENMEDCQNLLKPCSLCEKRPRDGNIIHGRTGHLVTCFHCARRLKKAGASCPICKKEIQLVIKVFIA
Target sequence (Q00987 whole entry, looked up): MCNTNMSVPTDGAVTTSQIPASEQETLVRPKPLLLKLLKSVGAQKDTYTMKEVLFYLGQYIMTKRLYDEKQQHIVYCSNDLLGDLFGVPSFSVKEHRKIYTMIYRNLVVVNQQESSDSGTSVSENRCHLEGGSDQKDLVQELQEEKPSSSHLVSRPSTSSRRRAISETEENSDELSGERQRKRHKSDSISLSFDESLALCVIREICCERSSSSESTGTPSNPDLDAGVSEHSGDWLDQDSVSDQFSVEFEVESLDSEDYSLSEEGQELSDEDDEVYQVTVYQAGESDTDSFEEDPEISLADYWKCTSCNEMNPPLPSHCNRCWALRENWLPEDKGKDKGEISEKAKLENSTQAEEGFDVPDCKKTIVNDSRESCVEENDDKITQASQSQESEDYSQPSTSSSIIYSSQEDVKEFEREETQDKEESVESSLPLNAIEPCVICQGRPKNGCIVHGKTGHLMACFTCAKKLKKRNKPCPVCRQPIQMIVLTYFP
tim10-1 inh: tim10-1 yeast growth inhibition; S. cerevisiae tim10-1 ts strain growth, BacTiter-Glo, 24 h; inhibition, % at 20 µM; 2.2% of 330,000 active;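 active = inhibition of at least 40%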;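 also: mutant grown at 25 °C; 0% = DMSO wells with yeast and 100% = wells holding no yeast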
TIM10 inh: TIM10 yeast growth inhibition; S. cerevisiae TIM10 strain growth, BacTiter-Glo luminescence, 24 h; AID 463195; 1.4% of 330,000 active; inhibition, % at 10 µM;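 active = inhibition of 40% or more at the single tested concentration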;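 also: wild-type TIM10 isogenic control strain grown at permissive 25 °C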
tim10-1 conf: confirmation of tim10-1 mutant yeast growth inhibitors | shares compounds with tim10-1 inh | S. cerevisiae tim10-1 ts strain growth, BacTiter-Glo, 24 h | inhibition, % at 20 µM | 56% of 7,400 active | AID 463213;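 active = inhibition of yeast growth at or above a set limit in either of two repeat tests at 20 µM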;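 also: tim10-1 mutant grown at permissive 25 °C to find synthetic lethal compounds; 0% = DMSO yeast wells and 100% = medium wells without yeast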
tim10 confirm: confirmation of TIM10 yeast growth inhibitors | shares compounds with TIM10 inh | S. cerevisiae tim10 strain growth, BacTiter-Glo luminescence, 24 h | inhibition, % at 10 µM | 63% of 4,600 active | AID 463215;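 active = inhibition of yeast growth at or above a set limit in either of two replicates at 10 µM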;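 also: this counterscreen used the strain with wild-type TIM10; 0% = yeast with DMSO and 100% = medium wells lacking yeast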
tim23-1 confirm: confirmation of tim23-1 mutant yeast growth inhibitors | 83% of 4,400 active | shares compounds with tim23-1 inh | S. cerevisiae tim23-1 growth, BacTiter-Glo luminescence, 24 h | AID 463218 | inhibition, % at 20 µM;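 active = inhibition above about 39% in either of two replicate wells at 20 µM, limit read from the data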;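 also: temperature-sensitive tim23-1 mutant grown at 25 °C; 0% = DMSO wells with yeast and 100% = medium wells without yeast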
Mdm2 MdmX conf: human Mdm2/MdmX binding inhibition, confirmed | shares compounds with Mdm2 MdmX PPI | luminescent assay | inhibition, % at 8 µM | 55% of 10,000 active | AID 489028; in the data active = inhibition above about 40%
Full FLuc ctr: counter-screen for Mdm2/MdmX inhibitors: full-length luciferase | shares compounds with Mdm2 MdmX PPI | SaOS-2 full-length luciferase counterscreen, luminescence | inhibition, % at 8 µM | 77% of 6,200 active;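 active = mean inhibition at 8 µM reaching about 37%, which flags the compound as non-specific, limit read from the data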;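 also: p53-null SaOS-2 cells with luciferase driven by a doxycycline-inducible promoter; compound on cells about two nights before reading with doxycycline added after day one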
MPTP counter: mitochondrial membrane potential, counter-screen. shares compounds with MPTP block. 78% of 5,000 active. inhibition, % at 10 µM. isolated mitochondria, Rhodamine 123 fluorescence; in the data active = inhibition above about 22%;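 also: 0% = DMSO vehicle and 100% = positive control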
MPTP swell DR: MPTP inhibition, dose response swelling confirmation; 58% of 780 active; shares compounds with MPTP block; AID 651561; IC50, µM; isolated mitochondria swelling, absorbance; in the data active = IC50 below about 20 µM
MPTP cs DR: counter-screen for mitochondrial permeability transition pore inhibitors, dose response; shares compounds with MPTP block; isolated mitochondria counterscreen, fluorescence read-out; IC50, µM; 49% of 780 active; in the data active = IC50 below about 80 µM
An asterisk follows results filed as active; i = inactive; . = no result shown.

SMILES	MPTP block	tim23-1 inh	Mdm2 MdmX PPI	tim10-1 inh	TIM10 inh	tim10-1 conf	MPTP counter	others
CCCNC(=O)c1ccccc1NS(=O)(=O)c1ccc(OC)c(OC)c1	2	1	-4	8	-4	.	.
Fc1cccc(Cc2c(-c3ccccc3)nc3c(Cl)cc(C(F)(F)F)cn23)c1	1	.	.	.	.	.	.
Cc1nc2ccccn2c1-c1csc(Nc2cccc(C(=O)O)c2)n1	0	10	-19	-5	8	.	.
Fc1ccc(NC(=S)Nc2cccc3ccccc23)cc1F	81*	35	2	42*	23	30	98*
CC(O)(c1cccc(F)c1)c1nc(-c2csc3ccccc23)cs1 (stereo unspecified)	2	.	.	.	.	.	.
CCc1nc(Nc2ccccc2O)c2oc3ccccc3c2n1	1	-2	-2	-43	7	.	.
FC(F)(F)c1cccc(NC(=S)NCC2COc3ccccc3O2)c1 (stereo unspecified)	81*	49	4	66*	48*	56*	81*	tim10 confirm=57*
Fc1cccc(NC(=S)NC2CCCCCCC2)c1	75*	46	-7	50*	32	27	98*
CC(=O)Nc1nc2ccccc2n1Cc1ccccc1Cl	-1	27	67*	46*	16	22	.	Mdm2 MdmX conf=60*;Full FLuc ctr=67*
FC(F)(F)c1nnc(-c2ccccc2)nc1Oc1ccc(Cl)cc1Cl	71*	44	32	51*	12	47*	1	MPTP swell DR=14*;MPTP cs DR=>80
N#C/C(=N/Nc1ccc(OC(F)(F)F)cc1)C(N)=S	83*	26	78*	48*	26	57*	87*	Mdm2 MdmX conf=88*;Full FLuc ctr=35
Cc1ccc(S(=O)(=O)c2cc3ccc(O)cc3oc2=O)cc1C	0	17	-22	13	14	.	.
O=C(NCCc1ccncc1)Nc1cccc(Cl)c1	0	6	-30	11	14	.	.
CCOc1cc(/C=C2\CN(CC)C/C(=C\c3ccc(O)c(OCC)c3)C2=O)ccc1O	5	42	96*	49*	34	29	.	Mdm2 MdmX conf=97*;Full FLuc ctr=57*
FC(F)(F)c1cccc(NC(=S)Nc2ccc(Cl)cc2Cl)c1	98*	46	11	70*	62*	47*	109*	tim10 confirm=51*
COc1ccc(-c2nc(NC(C)=O)sc2-c2ccccc2)cc1	82*	42	27	42*	26	20	-2	MPTP swell DR=i;MPTP cs DR=>80
Cc1ccc(-c2nc3c(Cl)cc(C(F)(F)F)cn3c2Cc2ccsc2)cc1	0	.	.	.	.	.	.
CC1ON=C(c2cccc3ccccc23)N(C)C1=O (stereo unspecified)	-2	.	.	.	.	.	.
CCCS(=O)(=O)NC(=O)C1(C)CCCN(C(=O)C2(c3ccc(Cl)cc3)CCCC2)C1 (stereo unspecified)	1	.	.	.	.	.	.
O=[N+]([O-])c1ccc(C2=NN(CCO)C(=Nc3ccc(OC(F)(F)F)cc3)SC2)cc1	54*	48	18	45*	45*	15	53*	tim10 confirm=32*
CN(C)C(=O)c1cccc(-c2cnc3c(NC=O)cc(-c4ccc(N(C)C)cc4)cn23)c1	1	.	.	.	.	.	.
CN1C(=O)/C(=C/c2cc(N=Nc3ccccc3)ccc2O)SC1=S	95*	55*	92*	51*	36	41*	61*	tim23-1 confirm=65*;Mdm2 MdmX conf=47*;Full FLuc ctr=53*
COc1cccc(CNC(=O)CSc2nnc3c(n2)[nH]c2ccc(OC)cc23)c1	-2	1	31	-2	-6	.	.
CNc1nc(NCc2ccc(N(C)C)cc2)c2sccc2n1	5	.	.	.	.	.	.
COc1cc(/C=C2/SC(=S)N(CC(=O)NNC(=O)c3ccc(F)cc3)C2=O)cc(OC)c1OC	0	.	.	.	.	.	.
SMILES	MPTP block	tim23-1 inh	Mdm2 MdmX PPI	tim10-1 inh	TIM10 inh	tim10-1 conf	MPTP counter	others
Cc1ccccc1CS(=O)(=O)c1nnc([C@H](CC(C)C)NC(=O)OC(C)(C)C)o1	75*	39	75*	65*	57*	48*	-3	tim10 confirm=49*;Mdm2 MdmX conf=79*;Full FLuc ctr=1
O=C(/C=C/c1cccc([N+](=O)[O-])c1)n1cnc2ccccc21	0	47	100*	46*	45*	43*	.	tim10 confirm=39*;Mdm2 MdmX conf=94*;Full FLuc ctr=25
CCOC(=O)c1c(NC(=O)c2cc(-c3ccc(Cl)s3)nc3ccccc23)sc(C(N)=O)c1C	2	.	.	.	.	.	.
CN(C)c1ccc(CC(=O)N2CCCC(c3cc(C(=O)Nc4ccc(C(C)(C)C)cc4)no3)C2)cc1 (stereo unspecified)	26	.	.	.	.	.	.
CCN1CCN(c2nnc(-c3ccccc3)c3ccccc23)CC1	0	-3	-10	-5	11	.	.
FC(F)(F)c1ccc(NC(=S)NC2CCCCC2)cc1	99*	36	12	43*	36	38*	78*
CC(=O)NC(C)(c1ccccc1)c1nc(-c2ccc(F)c(Cl)c2)cs1 (stereo unspecified)	0	.	.	.	.	.	.
C=CCN(C(=O)c1cccc(S(=O)(=O)N2CCN(C)CC2)c1)c1nc(-c2ccccc2)cs1	73*	48	23	50*	31	41*	6	MPTP swell DR=i;MPTP cs DR=76*
CC(C)N=c1scc(-c2ccco2)n1/N=C/c1ccc(O)c(O)c1	63*	54*	6	47*	34	19	42*	tim23-1 confirm=60*
COc1ccc(/C=C2\SC(N3CCCCC3)=NC2=O)cc1OC	-1	19	23	19	28	.	.
COCCCN=C1NN=C(c2cc(C)n(Cc3ccco3)c2C)CS1	8	12	39	22	20	.	.
